USP2a block: blocks human ubiquitin-specific protease USP2a; Potency, µM (doses to about 38.3 µM), for the others: at the highest dose activity change, negative = inhibition, actives largely listed as inhibitors; USP2 core, Ub-CHOP2 coupled fluorogenic reporter, 485/531; hit rate 0.01% among 330,000; O75604;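 also: potency is read from the fitted curve at half-maximal effect; plate controls were DMSO wells for no effect and full inhibition by NEM control for full effect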
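Deubiquitinase activity read as fluorescence (485/531 nm) after Ub-CHOP2 cleavage activates the enterokinase reporter on its substrate; USP2 core 10nM, Ub-CHOP2 and substrate 25nM each, 30min compound preincubation then 60min RT; data normalized to NEM, curves fitted.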
Coupling enz: inhibits coupling enzyme system, counter-screen for aldolase hits. coupling enzyme system counterscreen, AmpLite Red fluorescence. activity change, negative = inhibition, % at 58.2 µM, hits read low. hit rate 0.67% among 290,000; in the data active = activity change below about -30%
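Compounds tested against the coupling enzymes alone at 57.5 uM final; readout was AmpLite Red fluorescence (525/598 nm) after 20 min at RT.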
PLK1 PBD block: PLK1 (human) polo-box domain binding inhibition | P53350 | Plk1 PBD binding of FITC phosphopeptide, fluorescence polarization | Potency, µM, without a hit: max response, negative = inhibition, usual class: inhibitors | hit rate 2.8% among 360,000; also: potency is read from the fitted curve at half-maximal effect; series mostly up to about 57 µM; nearly all actives have a fitted effect of over 65% in size
GALK inhibitor: inhibitors of human galactokinase | Purified GALK, Kinase-Glo residual ATP luminescence | Potency, µM (highest dose often 57.5 µM), inactives show at the top dose activity change, negative = inhibition, actives largely listed as inhibitors | hit rate 0.007% among 270,000 | AID 1868; also: potency is read from the fitted curve at half-maximal effect
Target sequence (P51570 whole entry, looked up): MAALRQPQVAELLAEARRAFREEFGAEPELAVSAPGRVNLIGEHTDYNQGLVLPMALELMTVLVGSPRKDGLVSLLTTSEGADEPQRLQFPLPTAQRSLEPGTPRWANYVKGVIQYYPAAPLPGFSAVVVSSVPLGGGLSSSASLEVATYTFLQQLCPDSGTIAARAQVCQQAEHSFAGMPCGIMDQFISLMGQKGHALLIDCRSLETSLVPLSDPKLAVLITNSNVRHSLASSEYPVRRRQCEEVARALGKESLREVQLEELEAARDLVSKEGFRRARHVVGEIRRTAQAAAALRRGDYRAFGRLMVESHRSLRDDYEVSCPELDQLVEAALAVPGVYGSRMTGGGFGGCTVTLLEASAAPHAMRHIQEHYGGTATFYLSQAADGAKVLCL
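Luminescence from leftover ATP (Ultra-Glo luciferase/luciferin) served as read-out after a 1 h room-temperature reaction of 5 nM GALK with 35 uM ATP and 100 uM galactose.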
VDR inhibitor: vitamin D3 receptor (human) inhibition | VDR-SRC2-3 peptide fluorescence polarization, 2 h | hit rate 0.93% among 400,000 | AID 504847 | Potency, µM, inactives show max response, negative = inhibition, actives largely listed as inhibitors | P11473; also: potency is read from the fitted curve at half-maximal effect
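VDR–SRC2-3 interaction, FP format. Cmpds 23 nl via pintool, brief spin, 2 h ambient incubation.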
USP1 inh: inhibitors of human USP1/UAF1 deubiquitinase; recombinant USP1/UAF1, Ub-Rhodamine cleavage fluorescence; Potency, µM (doses to about 57.1 µM), for inactives: top-dose activity change, negative = inhibition, usual class: inhibitors; hit rate 0.23% among 390,000; also: potency is read from the fitted curve at half-maximal effect; nearly all actives have a fitted effect of over 60% in size
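High-throughput fluorogenic screen: 1nM USP1/UAF1 complex, Ub-Rho substrate 150nM final, 50mM HEPES pH 7.8 with 0.5mM EDTA, 0.1 mg/ml BSA, 1mM TCEP and 0.01% Tween-20.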
The depositor's hits bear a star; ? = inconclusive; . = not tested or not shown; ! = a repeat was not active. An excerpt weighted towards active compounds, which were near 3.2% of everything screened. Unless noted, calls follow the shape of the dose curve; as a rule, active = well fitted curve in the direction sought with a large enough effect; inconclusive = small, poorly fitted or top-dose-only effect, or another doubt; inactive = no such curve, though single readings can be large; an effect the other way counts as inactive or inconclusive. Unless noted, % is scaled to controls: 0 for no effect and ±100 for the full control effect.

SMILES	USP2a block	Coupling enz	PLK1 PBD block	GALK inhibitor	VDR inhibitor	USP1 inh
NC(=S)Nc1cccc2[nH]ncc12	1%	2	5%	3%	6%	-22%
Nc1nc2ccc(Br)cc2o1	.	.	15%	.	7%	1%
Cc1ccc(-n2nnc(-c3nccs3)n2)cc1	6%	2	4%	9%	-6%	-24%
Cc1cc(OCc2ccc(C(=O)n3cccn3)o2)ccc1Cl	1%	0	24µM*	-5%	-8%	-17%
COc1cccc(-c2nc3nc(C)cc(C)n3c2NCc2ccccc2)c1	.	.	-10%	.	.	.
CS(=O)(=O)N1CCC2(CCN(Cc3ccc(C#N)cc3)CC2)CC1	.	0	.	.	15%	.
O=C(Nc1ccc(Cl)cc1)[C@@H]1[C@@H]2C(=O)N(c3ccc(Cl)cc3)C(=O)[C@@H]2[C@H]2C=CC=NN21	-1%	1	24µM*	1%	?	-15%
CC1CCCCC1NC(=O)CCS(=O)(=O)c1ccc2c(c1)NC(=O)CS2 (stereo unspecified)	3%	.	?	-5%	?	-18%
CN(Cc1ncc[nH]1)C(=O)c1cc(COc2c(F)cccc2F)on1	-1%	3	-4%	0%	1%	-11%
CC1(C)CC(=O)C(C(c2cccc([N+](=O)[O-])c2)C2C(=O)CC(C)(C)CC2=O)C(=O)C1	3%	4	-22%	1%	?	-7%
O=C1C(Nc2ccccc2)=C(NS(=O)(=O)c2ccccc2)C(=O)c2ccccc21	4%	-28	-11%	7%	-23%	-19%
Cc1nnc(NC(=O)c2nc(S(=O)(=O)Cc3ccccc3C)ncc2Cl)s1	-1%	1	?	3%	35µM*	-23%
O=C(NN1C(=O)/C(=C\c2ccc(O)c([N+](=O)[O-])c2)SC1=S)c1ccccc1Cl	0%	8	-16%	-6%	-18%	-18%
CCN(CC(=O)Nc1c(F)cccc1F)C(=O)/C=C/c1ccc(C)cc1	-3%	.	4%	.	0%	2%
O=C(CN(Cc1ccccc1Cl)C(=O)CN1C(=O)CSc2ccccc21)NC1CC1	-2%	1	-14%	-2%	?	-3%
COc1cccc(C(=O)C(=O)c2cccc(OC)c2OC)c1OC	.	.	-6%	.	-18%	-16%
CCn1c(=S)[nH]c2ccccc21	2%	-1	-16%	-1%	-5%	-22%
O=[N+]([O-])c1cc([N+](=O)[O-])c(Oc2ccc(F)cc2)cc1NN1CCCCC1	-1%	1	-3%	.	-4%	?
Cc1oc2c(cc(NS(=O)(=O)c3ccc(C(C)C)cc3)c3ccccc32)c1C(=O)O	0%	-12	19µM*	-2%	-3%	28µM*!
Cc1oc2ccc(O)c(CN3CCOCC3)c2c1C(=O)Nc1ccccc1	.	.	.	.	13%	?
Nc1cc(N)nc(SCC(=O)NCc2ccco2)n1	3%	3	1%	-1%	2%	-15%
O=C(COc1ccc2c(c1)CCC2)N1CCc2ccccc21	2%	-2	3.8µM*	0%	?	-9%
Cc1ccc2cc3c(=O)n(C)cc(C=O)c3nc2c1	.	.	-14%	.	1%	-7%
Cc1ccccc1NC(=O)CSc1nnc(-c2ccco2)n1N	1%	.	19µM*	.	?	-19%
CSc1ccc(-c2sc(Nc3ccccc3)n[n+]2-c2ccc(F)cc2)cc1	1%	8	30µM*	.	-16%	-23%
SMILES	USP2a block	Coupling enz	PLK1 PBD block	GALK inhibitor	VDR inhibitor	USP1 inh
CCOC(=O)C1=C[C@@H](C(C)(C)C)N(S(=O)(=O)c2ccc(OC)cc2)[C@H]1c1ccccc1	.	.	-9%	.	.	.
O=C(COc1ccc(Cl)cc1)NCc1ccc(F)cc1	1%	0	27µM*	4%	-23%	-19%
CN(C)c1ccc(C(=O)C(O)c2ccccc2)cc1 (stereo unspecified)	-1%	5	-7%	-1%	-4%	-14%
CCn1cc(/C=N/NC(=O)c2ccc(C#N)cc2F)c2ccccc21	3%	-32*	-7%	-4%	-1%	3%
Cc1ccc(NCc2ccc(O)c3ncccc23)cc1	-1%	-9	2.7µM*	0%	?	-22%
COc1ccccc1N1CCN(C(CNC(=O)c2ccc3c(c2)OCO3)c2cccnc2)CC1 (stereo unspecified)	2%	8	0%	5%	-4%	-10%
COc1cccc(C(=O)O/N=C(\N)c2ccccn2)c1OC	2%	0	24µM*	8%	?	-13%
O=C(O)c1ccc(COc2ccccc2/C=C2\NC(=O)N(Cc3ccccc3)C2=O)cc1	0%	7	19µM*	-5%	-16%	-15%
CCC1CCCCN1C(=O)/C=C/c1ccc2c(c1)OCO2 (stereo unspecified)	0%	1	2%	-3%	-6%	-23%
COC(=O)c1ccc(-n2nnnc2SC)cc1	-1%	1	21µM*	2%	-18%	6%
Cc1cc(=O)[nH]c(SCC(=O)OCc2ccccc2)c1C#N	2%	11	21µM*	1%	-23%	-8%
COc1ccc2c(c1)OC/C(=C/c1ccc(O)c(O)c1)C2=O	.	-1	.	.	?	.
COc1cccc(OCc2nnc(SCc3cc(=O)[nH]c4ccccc34)o2)c1	-10%	0	24µM*	2%	-14%	-15%
CCOc1ccccc1CNS(=O)(=O)c1ccc2c(c1)oc(=O)n2C	3%	3	27µM*	3%	-7%	-19%
NC(=O)C1CCN(C2=C(Cl)C(=O)c3ccccc3C2=O)CC1	-2%	-51*	27µM*	?	?	32µM*
COc1ccc(/C=C/c2ccc(=O)n(Cc3ccccc3)n2)cc1	-7%	-1	12µM*	-1%	?	-5%
O=S(=O)(Nc1nnc(C2CCCCC2)s1)c1ccc(F)cc1	0%	8	-26%	1%	-25%	-23%
O=C(NCc1ccc2c(c1)OCO2)c1[nH]c(C(F)(F)F)nc1-c1ccccc1	.	.	-1%	.	.	.
COc1ccc(Nc2c3c(nc4nncn24)CCC3)cc1OC	.	.	.	.	14%	18%
C/C(=C\C(=O)c1ccccc1)Nc1ccc(O)cc1	5%	-31*	-7%	3%	-25%	-13%
O=C(CSc1nnc(CNc2ccc(F)cc2)o1)OC1CCCCC1	3%	5	21µM*	3%	?	-12%
Cc1cc(NC(=O)CCCn2cnc([N+](=O)[O-])n2)no1	0%	0	12µM*	9%	?	-29%
COc1ccc(NS(=O)(=O)c2ccc(N3CCCC3)c(NC(=S)Nc3cccc(C)c3C)c2)cc1	2%	2	3.8µM*	1%	?	-11%

Bioassay records (PubChem)
